Most compounds without a hit are left out; they make up all but 1.3% or so of the library.
TRPV1 potentiator: enhances activation of the human vanilloid receptor TRPV1 | Q8NER1 | TRPV1-expressing cells, Fluo-8 calcium influx, capsaicin EC20 potentiation | potentiation, % at 8.33 µM | actives 0.02% (n = 320,000) | AID 540277; in the data active = potentiation above about 80%; inconclusive = between about 30% and that limit
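Fluo-8 calcium influx in TRPV1-expressing cells, kinetic read (ex 480/em 520 nm). Compound added and read 3 min for agonist activity, followed by capsaicin at EC20 final and 2 min further read for enhancement.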
TRPML1 agonist: human mucolipin-1 channel agonism; TRPML1-expressing cells, Ca2+ dye fluorescence, FDSS; activation, % (no concentration beside the values); actives 0.12% (n = 410,000); AID 624414; Q9GZU1; in the data active = activation above about 50%; inconclusive = mostly about 30% to 49%
Target sequence (Q9GZU1 whole entry, looked up): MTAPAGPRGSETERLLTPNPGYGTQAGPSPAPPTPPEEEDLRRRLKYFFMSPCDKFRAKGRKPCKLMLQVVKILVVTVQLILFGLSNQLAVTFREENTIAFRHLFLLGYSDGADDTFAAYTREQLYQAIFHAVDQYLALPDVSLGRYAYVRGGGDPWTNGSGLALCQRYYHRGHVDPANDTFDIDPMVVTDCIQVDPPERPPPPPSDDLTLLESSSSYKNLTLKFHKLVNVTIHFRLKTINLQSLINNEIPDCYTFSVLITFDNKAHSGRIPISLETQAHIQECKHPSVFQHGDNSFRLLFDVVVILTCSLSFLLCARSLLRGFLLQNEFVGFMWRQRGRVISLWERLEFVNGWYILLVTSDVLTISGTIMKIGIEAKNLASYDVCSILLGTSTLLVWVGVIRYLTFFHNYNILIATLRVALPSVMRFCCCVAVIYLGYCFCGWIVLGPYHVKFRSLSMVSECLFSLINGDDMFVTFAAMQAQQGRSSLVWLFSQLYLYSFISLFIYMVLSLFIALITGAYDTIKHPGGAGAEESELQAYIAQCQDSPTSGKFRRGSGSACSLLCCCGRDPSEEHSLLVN
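Cells: TRPML1-DL, 1X Tet inducer, ~16 h at 37 degrees C/5% CO2. Dye: ABD Ca8 no-wash + quencher, 45-90 min RT. Read: 10 s baseline, compound add, 110 s agonist phase; 54-4 EC80 (4uM final), 110 s antagonist phase.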
TRPML1 blocker: human mucolipin-1 channel inhibition | TRPML1-inducible cells, Ca2+ dye fluorescence, FDSS; hits give low values; inhibition of EC80 agonist-evoked calcium signal | activity change, negative = inhibition, % (concentration not given with the values) | actives 0.02% (n = 390,000) | AID 624415; in the data active = activity change below about -50%; inconclusive = between about -30% and that limit;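 also: stimulus is agonist 54-4 at its EC80 concentration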
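Calcium fluorescence in TRPML1-DL cells induced overnight with Tet: a 110 s read after compound pin addition, then a 110 s antagonist read after challenge with 54-4 at 4 uM final (EC80).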
TRPV1 ag: activates the human vanilloid receptor TRPV1; Q8NER1; TRPV1-expressing cells, Fluo-8 calcium influx, agonist mode; activation, % at 8.33 µM; actives 0.19% (n = 320,000); in the data active = activation above about 80%; inconclusive = between about 30% and that limit
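TRPV1-expressing cells were cultured overnight at 35.5C and loaded with Fluo-8 calcium dye for 40 to 90 min at room temperature. After a 10 s baseline, compound was added and calcium influx was read kinetically for 3 min (ex 480/em 520 nm).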
KCNH2 3.1 block: KCNH2 3.1 (human) potassium channel inhibition; U2OS KCNH2 3.1, thallium flux FluxOr; hits give low values; activity change, % (tested at about 1.8 µM); actives 0.95% (n = 340,000); AID 720553;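 active = maximum activity change below -70%; inconclusive = maximum activity change from -70% to -50%; inactive = maximum activity change above -50%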;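 also: thallium influx rate constant from kinetic fluorescence after stimulation buffer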
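FluxOr-based Tl+ influx in U2OS cells transduced with KCNH2 3.1 virus; rate constants normalized to DMSO controls.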
hERG WT inh: blocks the wildtype human KCNH2 potassium channel | Q12809 | U2OS, BacMam KCNH2, thallium flux FluxOr; hits give low values | activity change, % at 1.84 µM | actives 0.37% (n = 340,000);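 active = maximum activity change below -70%; inconclusive = maximum activity change between -70% and -50%; inactive = maximum activity change above -50%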
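U2OS cells were transduced with wild-type KCNH2 virus (2.03 x 10^8 / mL) for 4 h at room temperature, then cultured overnight at 37 C. Thallium flux was read with FluxOr dye. Rate constants were normalized to DMSO controls.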
A number is an active result; ! = a repeat was not active.

CCC(C)(C)NC(=O)Nc1cc(Cl)ccc1OC was read as TRPV1 potentiator inactive, TRPML1 agonist inactive, TRPML1 blocker inactive, TRPV1 ag inactive, KCNH2 3.1 block -81 and hERG WT inh inactive.
Screening COc1cc(NC(=O)c2ccc(NC(=O)N3CCSc4ncccc43)cc2)cc(OC)c1 returned TRPML1 agonist inactive and TRPML1 blocker inactive.
COc1ccc(NC(=S)N2CCC(C(=O)c3ccc(Cl)cc3)CC2)cc1 was read as TRPML1 agonist inactive, TRPML1 blocker inactive, KCNH2 3.1 block inactive and hERG WT inh inactive.
For CC(/C=C\c1cccnc1)=C/C(=O)O the results were TRPV1 potentiator inactive, TRPML1 agonist inactive, TRPML1 blocker inactive, TRPV1 ag inactive, KCNH2 3.1 block -77! and hERG WT inh inactive.
COc1cc(NC(=O)CSc2cc(=O)n(C)c3ccccc23)cc(OC)c1OC was read as TRPML1 agonist inactive and TRPML1 blocker inactive.
`Cc1cc(C)cc(C(=O)Nc2c(C(=O)Nc3ccccc3F)oc3ccccc23)c1` gave TRPML1 agonist inactive and TRPML1 blocker inactive.
For O=C(N/N=C/c1cccnc1)c1ccc2c(c1)OCO2 the results were TRPV1 potentiator inactive, TRPML1 agonist inactive, TRPML1 blocker inactive, TRPV1 ag 90, KCNH2 3.1 block inactive and hERG WT inh inactive.
For C=CCN1C(=O)c2ccc(C(=O)N(CC(C)C)c3c(N)n(CCCC)c(=O)[nH]c3=O)cc2C1=O the results were TRPV1 potentiator inactive, TRPML1 agonist inactive, TRPML1 blocker inactive, TRPV1 ag inactive, KCNH2 3.1 block -147 and hERG WT inh inactive.
Screening O=C(c1ccccc1)c1ccccc1N1C(=O)C=CC1=O returned TRPV1 potentiator inactive, TRPML1 agonist inactive, TRPML1 blocker inactive, TRPV1 ag inactive, KCNH2 3.1 block inactive and hERG WT inh inactive.
CCOC1(/N=C(\C)NS(=O)(=O)c2ccc(Cl)cc2)C(C)=CC(=O)C=C1C was read as TRPV1 potentiator inactive, TRPML1 agonist inactive, TRPML1 blocker inactive, TRPV1 ag inactive, KCNH2 3.1 block -98.6 and hERG WT inh inactive.
For Cc1cnc2c(C)cccc2c1C the results were TRPML1 agonist inactive.
Screening O=S(=O)(c1cccc(F)c1)N1CCN(c2nc(-c3cccs3)nc3ccccc23)CC1 returned TRPML1 agonist inactive.
CSc1nnc2c3c4c(sc3nc(-n3nc(C)cc3C)n12)COC(C)(C)C4 was read as TRPV1 potentiator inactive, TRPML1 agonist inactive, TRPML1 blocker inactive, TRPV1 ag 80, KCNH2 3.1 block inactive and hERG WT inh inactive.
`CC(=O)c1ccc(C(=O)Nc2ccc3c(c2)C(=O)NC3=O)cc1` gave TRPV1 potentiator inconclusive, TRPML1 agonist inactive, TRPML1 blocker inactive, TRPV1 ag inactive, KCNH2 3.1 block inactive and hERG WT inh inactive.
For Cc1ccc2nc(C)c(C(=O)N/N=C/c3cccs3)cc2c1 the results were TRPV1 potentiator inactive, TRPML1 agonist inactive, TRPML1 blocker inactive, TRPV1 ag inactive, KCNH2 3.1 block -149.2 and hERG WT inh inactive.
`Cc1ccc(C(=O)N/C(=C\c2cccc([N+](=O)[O-])c2)C(=O)NCc2ccncc2)cc1` gave TRPV1 potentiator inactive, TRPML1 agonist inactive, TRPML1 blocker inactive, TRPV1 ag inactive, KCNH2 3.1 block -86.3 and hERG WT inh inactive.
For FC(F)(F)c1nc2nc(Cl)c(Cl)nc2[nH]1 the results were TRPML1 agonist inactive, TRPML1 blocker inactive, KCNH2 3.1 block -70.5 and hERG WT inh inactive.
CN1CCC(=O)N(C(CSc2ccc(Br)cc2)c2ccccc2)CC1 (configuration not stated) was read as TRPML1 agonist inactive and TRPML1 blocker inactive.
`O=C1N=C(N2CCCCC2)S/C1=C\c1ccc(Br)cc1` gave TRPV1 potentiator inactive, TRPML1 agonist inactive, TRPML1 blocker inactive, TRPV1 ag 87, KCNH2 3.1 block inactive and hERG WT inh inactive.
`COc1ccc(NC(=O)CC(C)NCCCN2CCCC2=O)cc1` (configuration not stated) gave TRPV1 potentiator inactive, TRPV1 ag inactive, KCNH2 3.1 block inactive and hERG WT inh -333.
`O=C(CCN1CCCCC1)N/N=C/c1ccc(Br)cc1` gave TRPV1 potentiator inactive, TRPML1 agonist inactive, TRPML1 blocker inactive, TRPV1 ag inactive, KCNH2 3.1 block -75.1 and hERG WT inh inactive.
Screening CCOc1ccc(-n2c(=S)sc3c(=O)n(-c4ccc(F)cc4)c(SCC(=O)O)nc32)cc1 returned TRPV1 potentiator inactive, TRPML1 agonist inactive, TRPML1 blocker inactive, TRPV1 ag inactive, KCNH2 3.1 block inactive and hERG WT inh -238.6.
Screening COc1ccc(C(=O)Nc2nc3ccc4nc(C)sc4c3s2)cc1 returned TRPV1 potentiator inactive, TRPML1 agonist inactive, TRPML1 blocker inactive, TRPV1 ag inactive, KCNH2 3.1 block -94.1 and hERG WT inh inactive.
CCN1/C(=C/C(C)=O)Sc2ccc(OC)cc21 was read as TRPV1 potentiator inactive, TRPML1 agonist inactive, TRPML1 blocker inactive, TRPV1 ag inactive, KCNH2 3.1 block inactive and hERG WT inh inactive.
COc1cc(/C=C2/NC(=O)N(Cc3ccccc3F)C2=O)ccc1O was read as TRPV1 potentiator inactive, TRPML1 agonist inactive, TRPML1 blocker inactive, TRPV1 ag inconclusive, KCNH2 3.1 block -104.2 and hERG WT inh inactive.
Screening CC(C)c1ccc(C(=O)Nc2ccc(CN3CCOCC3)cc2)cc1 returned TRPV1 potentiator inactive, TRPML1 agonist inactive, TRPML1 blocker inactive, TRPV1 ag inactive, KCNH2 3.1 block -76 and hERG WT inh inactive.
`CCOc1ccc(NC(=O)c2ccc(F)c(S(=O)(=O)N3CCN(c4ccccn4)CC3)c2)cc1` gave TRPV1 potentiator inactive, TRPML1 agonist inactive, TRPML1 blocker inactive, TRPV1 ag inactive, KCNH2 3.1 block -71 and hERG WT inh inactive.
For Cc1ccc(S(=O)(=O)N2C[C@H]3C(=O)C[C@@H](c4ccccc4)N(S(=O)(=O)c4ccc(C)cc4)[C@H]3C[C@H]2c2cccc3ccccc23)cc1 the results were TRPML1 agonist 56.5 and TRPML1 blocker inactive.
Screening COc1ccc(C(=O)Nc2nc3ccccc3s2)cc1 returned TRPV1 potentiator inactive, TRPML1 agonist inactive, TRPML1 blocker inactive, TRPV1 ag 96.5, KCNH2 3.1 block inactive and hERG WT inh inactive.

Bioassay records: PubChem, National Center for Advancing Translational Sciences (NCATS)
